The campaign covered roughly 66,000 compounds. About 960 (1.5%) showed an effect of 50% or more. The full list was thinned out, with strong results kept by preference.
Test system: Trypanosoma brucei
Experiment: Trypanosoma brucei 72 hour study
Assay type: functional, organism-based
Parameters: scale not given: in the data most compounds retested in dose-response had high values

## Cc1cccc(CN2CCc3cc(C(=O)O)c(N(C)C)nc3CC2)n1.O=C(O)C(F)(F)F.O=C(O)C(F)(F)F
30.3 µM, […]
  Percent Effect: -4.937%

## CNC(=O)[C@@H]1CCO[C@@H]2CCN(Cc3ccsc3)C[C@H]21.O=C(O)C(F)(F)F
30.3 µM, […]
  Percent Effect: -300.6%

## Cc1cccc(CN2C[C@@H]3CN(C(=O)c4ccco4)C[C@@H]3C2=O)n1.O=C(O)C(F)(F)F
30.3 µM, […]
  Percent Effect: -11.66%

## CCn1cc(NC(=O)C(C)n2ncc(Cl)c2C)c(C(=O)NC)n1 (centres undefined)
30 µM, 30.03 µM
  Percent Effect: -19.95%

## O=C1NCC2(CCCN(Cc3ccc(F)cc3)C2)Oc2ccccc21 (centres undefined)
30.3 µM, […]
  Percent Effect: 13.09%

## Cn1nc(C(=O)NCc2cccnc2)c2c1CCS(=O)(=O)C2
30.3 µM, […]
  Percent Effect: -19.1%

## O=C(N1CCCC1)N1C[C@H]2CCC[C@@]2(COCc2ccccn2)C1.O=C(O)C(F)(F)F
30.3 µM, […]
  Percent Effect: 8.939%

## Cc1ccc(-n2cc(CN3CCOCC3)c(-c3cccc(C)c3)n2)cc1
30.3 µM, […]
  Percent Effect: 3.807%

## Nc1ncc(-c2ccc(C(F)(F)F)cc2)c(C2CCCNC2)n1 (centres undefined)
30.3 µM, […]
  Percent Effect: 90.9%

## CN(C)C[C@]12COC[C@H]1CN(Cc1ccc3c(c1)OCO3)C2.O=C(O)C(F)(F)F.O=C(O)C(F)(F)F
30.3 µM, […]
  Percent Effect: 5.402%

## Cl.Cl.O=C(NCc1cncc2c1CCN(C1CCOC1)C2)c1ccco1 (centres undefined)
30.3 µM, […]
  Percent Effect: -14.18%

## Cc1cccc(CNC2CCCc3c2cnn3C)c1.Cl (centres undefined)
30 µM, 30.03 µM
  Percent Effect: 5.756%

## CN(CC1COc2ccccc2O1)C(=O)C1=NN(C)C(=O)CC1 (centres undefined)
30 µM, 30.03 µM
  Percent Effect: -29.23%

## COc1ccnc(N2CCc3ccc(OC(F)F)cc3C2)n1
30.3 µM, […]
  Percent Effect: 7.96%

## CCCC(=O)N(CCCN1CCOCC1)c1nc2c(C)c(C)ccc2s1.Cl
30.3 µM, […]
  Percent Effect: 27.33%

## Cc1ccc(CN(Cc2ccccn2)C2CC(C)(C)NC(C)(C)C2)s1.O=C(O)CC(O)(CC(=O)O)C(=O)O
30.3 µM, […]
  Percent Effect: 71.04%

## COc1ccccc1CN1CCN(CCN2CCOC2=O)CC1
30 µM, 30.03 µM
  Percent Effect: -64.53%

## O[C@@H]1CN(CC2=Cc3cc(Cl)ccc3OC2)CC[C@H]1N1CCCCCC1
30.3 µM, […]
  Percent Effect: 78.41%

## CCc1nc2ccccc2c(=O)n1CC1(O)CCN(C(=O)C2CC2)CC1.Cl
30.3 µM, […]
  Percent Effect: 5.264%

## CCn1ccnc1CN1CCCC(CO)(Cc2cccc(OC)c2)C1 (centres undefined)
30 µM, 30.03 µM
  Percent Effect: -22.09%

## Cc1nn(CC(=O)N2CCN(Cc3cn(C)nc3C)CC2)cc1Br
30 µM, 30.03 µM
  Percent Effect: -22.12%

## CNc1cccc(CC2COCCN(C(=O)c3cccnc3)C2)n1 (centres undefined)
30.3 µM, […]
  Percent Effect: 5.622%

## O=c1[nH][nH]cc1-c1ccnc(NCCc2cccc(O)c2)n1
30.3 µM, […]
  Percent Effect: -16.62%

## Cc1nc(O)cc(C2CCN(Cc3ccc(F)c(F)c3)C2)n1.O=C(O)CC(O)(CC(=O)O)C(=O)O (centres undefined)
30.3 µM, […]
  Percent Effect: 13.84%

## O=C(O)C(F)(F)F.O=C([C@H]1C[C@@H]2CCN(c3cccc(F)c3)C[C@H]2O1)N1CCCCO1
30.3 µM, […]
  Percent Effect: -0.6141%

## Cc1cnn(C2CN(Cc3nnc(C4CC4)o3)C2)c1
30.3 µM, […]
  Percent Effect: 93.44%

## Oc1cccc(CNCc2ccc(-n3cncn3)nc2)c1
30.3 µM, […]
  Percent Effect: -113.8%

## Cc1n[nH]cc1CNC1(c2ccc(Br)cc2)CC1
30.3 µM, […]
  Percent Effect: -166.2%

## C[C@@H]1CN(Cc2cccnc2)C[C@]12CCN(CCN1CCCC1)C2=O.O=C(O)C(F)(F)F.O=C(O)C(F)(F)F.O=C(O)C(F)(F)F
30.3 µM, […]
  Percent Effect: -30.87%

## Fc1ccc(-c2nccnc2C2CCCNC2)cc1 (centres undefined)
30.3 µM, […]
  Percent Effect: -3.462%

## CC(=O)N1CCC[C@@H](NCc2c[nH]c3ccccc23)[C@@H]1c1ccc(C)s1.Cl
30.3 µM, […]
  Percent Effect: -17.97%

## O=C1CC(N(C(=O)Cc2csc(-c3ccccc3)n2)C2CC2)C(=O)N1 (centres undefined)
30 µM, 30.03 µM
  Percent Effect: 106%

## COCCn1c2c(ccc1=O)CC(NS(C)(=O)=O)CC2 (centres undefined)
30 µM, 30.03 µM
  Percent Effect: -56.59%

## CCNC(=O)N1CC(c2nc(Cc3ccccc3)no2)C1
30.3 µM, […]
  Percent Effect: 0.6321%

## COCC(=O)N1CCC2(CC1)CN(c1ncccn1)CCO2
30.3 µM, […]
  Percent Effect: -22.4%

## c1coc(-c2nc3c(c(NCc4n[nH]c5c4CCC5)n2)CCNCC3)c1
30 µM, 30.03 µM
  Percent Effect: -54.29%

## Cc1ccc2c(c1)nc1n2[C@@H](CNC(=O)c2cncnc2)COC1
30.3 µM, […]
  Percent Effect: -3.868%

## Cc1ccc(CN(Cc2ccncc2)C2CC(C)(C)NC(C)(C)C2)o1.O=C(O)CC(O)(CC(=O)O)C(=O)O
30.3 µM, […]
  Percent Effect: -22.8%

## CNC(=O)CC1CCN(Cc2nc(-c3ccc(SC)cc3)oc2C)CC1
30.3 µM, […]
  Percent Effect: 15.19%

## O=C(O)C(F)(F)F.O=C1COC2(CCN(Cc3cccs3)CC2)CN1c1ccsc1
30 µM, 30.03 µM
  Percent Effect: 3.746%

## CCOc1cc([C@H]2N[C@@H](c3nc(C)cs3)Cc3ccsc32)ccc1OC
30.3 µM, […]
  Percent Effect: 85.49%

## CC(C)c1ccc(C(CN)N2CCc3sccc3C2)cc1 (centres undefined)
30.3 µM, […]
  Percent Effect: 99.87%

## O=C(O)C(F)(F)F.O=C(O)C(F)(F)F.O=C(c1ccsc1)N1C[C@@H]2OCCN(CCN3CCCC3)[C@@H]2C1
30.3 µM, […]
  Percent Effect: -142.2%

## CS(=O)(=O)NCC1CCCN(C(=O)c2ccc(F)c(F)c2)C1 (centres undefined)
30.3 µM, […]
  Percent Effect: -25.29%

## CSc1nccc(N2CCC3(CCCN(Cc4cccc(C)c4)C3)C2)n1 (centres undefined)
30.3 µM, […]
  Percent Effect: 99.66%

## COCCN1CCC(CNC(=O)Nc2ccc(-c3ccccc3)cc2)C1 (centres undefined)
30.3 µM, […]
  Percent Effect: 100.6%

## CC(O)(CNC(=O)c1cccnc1-n1cccn1)c1ccsc1 (centres undefined)
30 µM, 30.03 µM
  Percent Effect: -28.28%

## Cc1cccnc1NCCNC(=O)c1cnc(-c2ccccn2)nc1O
30 µM, 30.03 µM
  Percent Effect: 99.84%

## C1CC(NCC2CC2)CN(Cc2noc(C3CC3)n2)C1 (centres undefined)
30.3 µM, […]
  Percent Effect: -4.666%

## Cc1nc(C2(O)CCCNCC2)sc1CCOc1ccccc1Cl.Cl (centres undefined)
30.3 µM, […]
  Percent Effect: 102.3%

## CCOCC1c2c(cnn2CC2CC2)CCN1Cc1nccs1.O=C(O)C(F)(F)F.O=C(O)C(F)(F)F (centres undefined)
30.3 µM, […]
  Percent Effect: -3.24%

## CC(C)(C)NC(=O)NC(=O)CNc1c(F)cccc1N1CCCC1
30 µM, 30.03 µM
  Percent Effect: -52.35%

## CCO[C@@H]1CCN(c2ccc(C)nn2)[C@@H]1Cc1cnn(C)c1
30.3 µM, […]
  Percent Effect: -24.65%

## COCCN1CCC(CNC(=O)C2(c3ccccc3)CCOCC2)C1 (centres undefined)
30.3 µM, […]
  Percent Effect: -10.94%

## Cc1ccc(C(=O)N2Cc3c(CN4CCCCC4)nn(C)c3C2)o1.O=C(O)C(F)(F)F
30 µM, 30.03 µM
  Percent Effect: 0.5997%

## COc1cc(CN2CC(=O)N(c3ccc(C)cc3)CC2C)cc(OC)c1 (centres undefined)
30 µM, 30.03 µM
  Percent Effect: -11.31%

## CCCN(CCC)c1ncc(S(=O)(=O)c2ccc(C)cc2)c(N)n1
30.3 µM, […]
  Percent Effect: 0.2073%

## CCNC(=O)[C@@H]1C[C@H](N)CN1Cc1ccc(-c2cc[nH]n2)o1
30.3 µM, […]
  Percent Effect: -17.36%

## Cc1ccccc1-c1cc(NC(=O)NC2CCC(O)CC2)n(CCO)n1 (centres undefined)
30.3 µM, […]
  Percent Effect: -152.8%

## Cc1cccc(OCC2CCCN(C(=O)CN(C)C3CCNCC3)C2)c1 (centres undefined)
30 µM, 30.03 µM
  Percent Effect: 6.222%

## COc1ccc2c(c1)CN(c1cc(N3CCCC3CO)ncn1)CC2 (centres undefined)
30.3 µM, […]
  Percent Effect: 27.38%

## Cc1cccc(CN2Cc3ncn(C)c3C(COCC(=O)N(C)C)C2)n1.O=C(O)C(F)(F)F.O=C(O)C(F)(F)F.O=C(O)C(F)(F)F (centres undefined)
30.3 µM, […]
  Percent Effect: -54.51%

## CCCNC(=O)c1cc2c(s1)CCN2C(=O)c1ccccc1
30.3 µM, […]
  Percent Effect: -5.969%

## CC(C)c1nnc2n1CC(CNC/C=C/c1ccccc1)CC2 (centres undefined)
30 µM, 30.03 µM
  Percent Effect: 7.913%

## CO[C@H]1C[C@@H]2CN(C(=O)Cc3ccc(C)s3)C[C@@H]2C1
30.3 µM, […]
  Percent Effect: 15.04%

## Cc1cnc(N2CCC3(CCN(CC4CCCC4)C3=O)CC2)nc1.O=C(O)C(F)(F)F
30.3 µM, […]
  Percent Effect: -22.16%

## Cc1ccc(C(=O)N2CC(=O)N(Cc3cccs3)CC(O)C2)cc1 (centres undefined)
30.3 µM, […]
  Percent Effect: 2.037%

## Cc1occc1C(=O)N1C[C@@H](OCc2cccnc2)[C@H]2OCCC[C@@H]21.O=C(O)C(F)(F)F
30 µM, 30.03 µM
  Percent Effect: -8.947%

## Cc1cc(C2CCCN2Cc2ccn(C)c(=O)c2)on1 (centres undefined)
30.3 µM, […]
  Percent Effect: 6.831%

## CN1CC(=O)N(c2ccccc2)CC12CCN(C(=O)c1ccnnc1)C2.O=C(O)C(F)(F)F (centres undefined)
30.3 µM, […]
  Percent Effect: -13.49%

## CN(Cc1cccnc1)C1CC2(CCN(c3ncccn3)CC2)C1.O=C(O)C(F)(F)F.O=C(O)C(F)(F)F
30.3 µM, […]
  Percent Effect: -50.17%

## Cc1nc(C2(O)CCCNCC2)sc1CCOc1ccccc1F.Cl (centres undefined)
30.3 µM, […]
  Percent Effect: 74.4%

## COCCNCc1cc2c(C)cc(C)cc2n2c(=O)n(C)nc12
30.3 µM, […]
  Percent Effect: 39.03%

## CN(CCO)CC1COCCN1C(=O)C1(c2cccs2)CCCC1.O=CO (centres undefined)
30.3 µM, […]
  Percent Effect: 95.25%

## CN1C(=O)CC[C@@H]2[C@H]1CCN2S(=O)(=O)Cc1ccccc1
30 µM, 30.03 µM
  Percent Effect: -49.38%

## NCC(CO)Cc1cccc(OC(F)(F)F)c1 (centres undefined)
30 µM, 30.03 µM
  Percent Effect: 97.23%

## CNC(=O)NCC(CO)Cc1cccc(OC(F)(F)F)c1 (centres undefined)
30 µM, 30.03 µM
  Percent Effect: -27.06%

## NCC(CO)Cc1ccc(OC(F)(F)F)cc1 (centres undefined)
30 µM, 30.03 µM
  Percent Effect: -40.47%

## CN1CCN(C(=O)c2n[nH]c3c2CN(C2CCOCC2)CC3)CC1.O=C(O)C(F)(F)F.O=C(O)C(F)(F)F.O=C(O)C(F)(F)F
30.3 µM, […]
  Percent Effect: -12.86%

## Cc1cnn(C2CCCN(C(=O)c3cc4nc(C)ccc4o3)C2)c1 (centres undefined)
30.3 µM, […]
  Percent Effect: 0.9394%

## CCN1CC2(CC1=O)CN(Cc1ccc(C)o1)CCN(C(=O)C(C)C)C2.O=C(O)C(F)(F)F (centres undefined)
30 µM, 30.03 µM
  Percent Effect: -2.917%

## COCCN1CCN(Cc2c(C3CCNCC3)[nH]c3ncccc23)CC1.Cl
30.3 µM, […]
  Percent Effect: 1.283%

## Cc1noc(C)c1C(=O)NCc1ccc(N2CCC(C)CC2)nc1
10 µM
  Percent Effect: -31.9%
30.3 µM, […]
  Percent Effect: 4.367%
